Consider 20 sequences from the supplement of paper PMC10681739.

In test [1] the target is T1, ETS1 (UniProt P14921).
T1 sequence: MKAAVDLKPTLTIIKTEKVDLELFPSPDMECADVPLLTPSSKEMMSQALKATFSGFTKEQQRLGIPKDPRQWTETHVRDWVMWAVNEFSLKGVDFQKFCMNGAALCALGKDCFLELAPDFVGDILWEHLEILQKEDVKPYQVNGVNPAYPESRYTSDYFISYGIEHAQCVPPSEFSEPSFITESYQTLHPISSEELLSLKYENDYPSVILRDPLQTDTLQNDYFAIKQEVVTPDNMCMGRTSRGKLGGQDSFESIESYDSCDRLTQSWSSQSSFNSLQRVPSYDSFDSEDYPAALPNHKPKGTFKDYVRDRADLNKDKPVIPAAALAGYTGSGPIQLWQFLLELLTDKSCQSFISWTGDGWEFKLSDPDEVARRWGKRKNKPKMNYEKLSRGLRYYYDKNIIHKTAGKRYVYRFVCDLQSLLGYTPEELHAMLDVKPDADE
As to the kind of experiment: ETS1 binding intensity (PBM fluorescence), ETS1 alone (arbitrary fluorescence units); higher = stronger binding. The note with it: ETS1 concentration 1 nM; RUNX1 concentration 0 nM.

For test [2], the target named is RUNX1 (UniProt Q01196). As to the kind of experiment: RUNX1 binding intensity (PBM fluorescence), RUNX1 alone (arbitrary fluorescence units); higher = stronger binding. The note with it: RUNX1 concentration 2 nM; ETS1 concentration 0 nM. As for the experimental part: (§1)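 Cooperative gcPBM on 36-bp genomic probes with neighbouring ETS1 and RUNX1 sites. Recombinant human RUNX1 (2 nM) was incubated alone or with ETS1 (25 nM) and detected with anti-RUNX1 antibody plus Alexa488 secondary. Values are medians over 4 replicate spots; the RUNX1+ETS1 data were normalised to the RUNX1-only data. The probes sit in constant array flanks that are not printed.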

The target of test [3] is T1, ETS1. As to the kind of experiment: ETS1 binding intensity (PBM fluorescence) in presence of RUNX1, normalised to ETS1-only experiment (arbitrary fluorescence units); higher = stronger binding. The note with it: ETS1 concentration 1 nM; RUNX1 concentration 25 nM.
Test [4] addresses RUNX1 (UniProt Q01196). As to the kind of experiment: RUNX1 binding intensity (PBM fluorescence) in presence of ETS1, normalised to RUNX1-only experiment (arbitrary fluorescence units); higher = stronger binding. The note with it: RUNX1 concentration 2 nM; ETS1 concentration 25 nM. As for the experimental part: as §1
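For RUNX1 binding intensity (PBM fluorescence) in presence of ETS1, normalised to RUNX1-only experiment in this document: Full-length recombinant human ETS1 or RUNX1 bound to double-stranded 36-bp genomic probes on microarrays, detected by protein-specific primary antibody and Alexa488 secondary, spot fluorescence as median of four replicate spots.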
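For RUNX1 binding intensity (PBM fluorescence), RUNX1 alone in this document: Full-length recombinant human RUNX1 bound to double-stranded 36-bp genomic probes on a high-density microarray, scored as Alexa488 fluorescence per spot via anti-RUNX1 antibody, median of four replicate spots.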

Chain of RUNX1 (Q01196 whole entry): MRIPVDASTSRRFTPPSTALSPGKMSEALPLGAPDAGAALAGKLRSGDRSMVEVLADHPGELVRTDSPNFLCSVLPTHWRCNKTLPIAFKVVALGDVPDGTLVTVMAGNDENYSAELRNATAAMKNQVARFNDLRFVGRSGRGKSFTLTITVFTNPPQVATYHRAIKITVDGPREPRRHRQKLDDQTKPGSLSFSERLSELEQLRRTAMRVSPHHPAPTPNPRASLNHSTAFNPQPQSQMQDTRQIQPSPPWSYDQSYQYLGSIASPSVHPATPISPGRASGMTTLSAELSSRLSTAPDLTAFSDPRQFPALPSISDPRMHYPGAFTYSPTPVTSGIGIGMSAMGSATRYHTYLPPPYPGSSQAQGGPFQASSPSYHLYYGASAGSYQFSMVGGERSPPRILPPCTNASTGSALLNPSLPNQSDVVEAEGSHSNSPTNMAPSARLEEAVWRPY

With TATGGCGGGCAGGAAGTGCGGGTGCGCGCCTGCGCA, the figures for the ETS1 binding intensity in the test with ETS1 [1] and in the test with ETS1 [3] were 4640 and 5650, respectively. The RUNX1 binding intensity in the test with RUNX1 [2] is 642; in the test with RUNX1 [4], 1360.

As to TTTTGCCCAACAGGATGTGGTTTCTAAAGCAGACGG, the ETS1 binding intensity with ETS1 [1] stood at 6620; with ETS1 [3], 31600. The figures for the RUNX1 binding intensity with RUNX1 [2] and with RUNX1 [4] were 1290 and 18500, respectively.

For TCCCTTACCTTCCTGCTGCCACCAAACCACCAAACC, the ETS1 binding intensity with ETS1 [1] stood at 460; with ETS1 [3], 1040. In addition, the RUNX1 binding intensity in the test with RUNX1 [2] was found to be 2510; with RUNX1 [4] it was 3260.

Regarding TCGTGTTCTCTTCCGTTCTGTGGTAGCTTTTTGGTA, the results for the ETS1 binding intensity with ETS1 [1] and with ETS1 [3] were 655 and 557, respectively. The RUNX1 binding intensity with RUNX1 [2] amounted to 1470; with RUNX1 [4] it was 1870.

For the sequence GACTTCCTGTTGAAGATTGGCCTCTGCGGTACCACG, the ETS1 binding intensity in the test with ETS1 [1] is 951; with ETS1 [3] it was 2350. Further, the figures for the RUNX1 binding intensity with RUNX1 [2] and in the test with RUNX1 [4] were 2700 and 9740, respectively.

As for GGCTGCAGGAAGTGGGAAGGTGTGGCTTTGAGTCTC, the values for the ETS1 binding intensity with ETS1 [1] and in the test with ETS1 [3] were 1830 and 2460, respectively. For the same sequence, the RUNX1 binding intensity stood at 755 with RUNX1 [2] and 1820 with RUNX1 [4].

Regarding TGAGTCACATCCTGCAGGGCTGCGGTATCCTGGCTT, the ETS1 binding intensity was found to be 773 with ETS1 [1] and 1680 with ETS1 [3]. Further, the RUNX1 binding intensity was 928 in the test with RUNX1 [2] and 3310 in the test with RUNX1 [4].

Take CGAGCAGGAAGTGGCAAGATTTGATAGGCGGTCAGG: the ETS1 binding intensity with ETS1 [1] turned out to be 1970; with ETS1 [3], 2940. Also, the RUNX1 binding intensity with RUNX1 [2] stood at 739; with RUNX1 [4], 1450.

Turning to GACATATCCTGCATTCTCAGAAAAACCACAGGCTAG, the ETS1 binding intensity with ETS1 [1] stood at 391; in the test with ETS1 [3], 1050. The values for the RUNX1 binding intensity with RUNX1 [2] and in the test with RUNX1 [4] were 1290 and 2000, respectively.

As for GCCTCCTCCCATTTCCTCCATGTGGTCAATCCAGTT, the ETS1 binding intensity stood at 459 with ETS1 [1] and 731 with ETS1 [3]. Moreover, the RUNX1 binding intensity turned out to be 2070 in the test with RUNX1 [2] and 3860 with RUNX1 [4].

For the sequence AAAAGGCACCAGGAAATGACAGCACCGCAGCACGCC, the ETS1 binding intensity is 1290 with ETS1 [1] and 2020 in the test with ETS1 [3]. Also, the values for the RUNX1 binding intensity in the test with RUNX1 [2] and with RUNX1 [4] were 717 and 871, respectively.

CTACAGGAAGTTCGAACTGGGCGGAGCCCACCGCAG: the ETS1 binding intensity was 1320 in the test with ETS1 [1] and 1950 with ETS1 [3]. Besides, the RUNX1 binding intensity stood at 658 with RUNX1 [2] and 1120 with RUNX1 [4].

With ACACTGGCCGGAAGGGGCGGGACCGCGAGTTAAGAG, the ETS1 binding intensity was determined as 1280 with ETS1 [1] and 2380 with ETS1 [3]. Also, the RUNX1 binding intensity with RUNX1 [2] was 791; with RUNX1 [4], 1320.

Regarding CCACGTAAAGGCGGAAGCGGTTGAGTGGACGCCATC, the ETS1 binding intensity was determined as 3090 with ETS1 [1] and 4150 with ETS1 [3]. For the same sequence, the figures for the RUNX1 binding intensity with RUNX1 [2] and in the test with RUNX1 [4] were 708 and 1640, respectively.

Regarding TGCATGCAACAGGAAGTGGGGTGTGGTTTGTTCTGG, the ETS1 binding intensity with ETS1 [1] turned out to be 11600; in the test with ETS1 [3], 39100. Moreover, the RUNX1 binding intensity with RUNX1 [2] amounted to 760; with RUNX1 [4] it was 1890.

On to AAGGTGGAAAAAGGATGTGGTTCTAAGCTGGCTTCT, for which the ETS1 binding intensity with ETS1 [1] is 887; with ETS1 [3], 1120. Further, the RUNX1 binding intensity in the test with RUNX1 [2] stood at 735; in the test with RUNX1 [4], 1020.

As for AGCTGAAGGGCAGGATGTGGTTTCAGCATTCGGTGA, the figures for the ETS1 binding intensity in the test with ETS1 [1] and with ETS1 [3] were 3090 and 16400, respectively. Also, the results for the RUNX1 binding intensity with RUNX1 [2] and with RUNX1 [4] were 791 and 5290, respectively.

On to TATGTGTTTTAGGCAGGATGTGGGTTTTAGTCTTTC, for which the ETS1 binding intensity is 8060 in the test with ETS1 [1] and 36400 in the test with ETS1 [3]. In addition, the RUNX1 binding intensity with RUNX1 [2] was 840; with RUNX1 [4], 2200.

In the case of GAGATACACAGCGACATCCGCCCGCAAGAGCATGGT, the ETS1 binding intensity with ETS1 [1] was 823; in the test with ETS1 [3], 1090. Also, the RUNX1 binding intensity was 733 in the test with RUNX1 [2] and 1280 with RUNX1 [4].

Turning to AACTAGGCTTTTCTTTCCTGTGGTCCTTAAGGAGGC, the ETS1 binding intensity with ETS1 [1] came out at 461; with ETS1 [3] it was 329. Further, the RUNX1 binding intensity with RUNX1 [2] turned out to be 929; with RUNX1 [4], 1020.
